Legend:
[1] = target: T1, Serine/threonine-protein kinase 17A (Homo sapiens) (UniProt Q9UEE5); details: at 10 µM
T1 sequence (whole entry): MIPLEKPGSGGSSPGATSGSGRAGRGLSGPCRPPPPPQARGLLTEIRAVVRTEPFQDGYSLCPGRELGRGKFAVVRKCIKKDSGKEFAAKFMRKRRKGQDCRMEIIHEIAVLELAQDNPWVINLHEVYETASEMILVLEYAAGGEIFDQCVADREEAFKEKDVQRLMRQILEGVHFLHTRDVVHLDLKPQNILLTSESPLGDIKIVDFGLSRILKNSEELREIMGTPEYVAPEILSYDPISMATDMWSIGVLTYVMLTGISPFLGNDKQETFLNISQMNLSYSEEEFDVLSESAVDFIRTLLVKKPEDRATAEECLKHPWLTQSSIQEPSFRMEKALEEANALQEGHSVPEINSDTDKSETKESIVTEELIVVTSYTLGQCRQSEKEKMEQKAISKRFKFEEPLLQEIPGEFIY

[2] = target: T2, Dual specificity tyrosine-phosphorylation-regulated kinase 2 (Homo sapiens) (UniProt Q92630); details: at 1 µM
T2 sequence (whole entry): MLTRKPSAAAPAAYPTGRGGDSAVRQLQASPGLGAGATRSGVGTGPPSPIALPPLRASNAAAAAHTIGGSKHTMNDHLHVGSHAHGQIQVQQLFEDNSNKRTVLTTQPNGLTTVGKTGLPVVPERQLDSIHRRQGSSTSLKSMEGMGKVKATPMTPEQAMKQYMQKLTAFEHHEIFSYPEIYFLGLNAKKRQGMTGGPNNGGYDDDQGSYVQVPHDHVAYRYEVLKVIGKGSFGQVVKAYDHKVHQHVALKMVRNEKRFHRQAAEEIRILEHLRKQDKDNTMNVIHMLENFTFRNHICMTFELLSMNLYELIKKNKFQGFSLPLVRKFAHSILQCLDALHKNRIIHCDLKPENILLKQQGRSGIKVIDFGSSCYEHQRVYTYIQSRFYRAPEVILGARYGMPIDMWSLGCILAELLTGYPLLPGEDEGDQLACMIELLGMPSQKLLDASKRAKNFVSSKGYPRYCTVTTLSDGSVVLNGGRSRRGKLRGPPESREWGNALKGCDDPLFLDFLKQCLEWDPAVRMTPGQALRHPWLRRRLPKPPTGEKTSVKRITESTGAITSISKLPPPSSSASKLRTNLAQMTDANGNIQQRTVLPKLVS

[3] = target: T2, Dual specificity tyrosine-phosphorylation-regulated kinase 2 (Homo sapiens); details: at 10 µM
[4] = target: T3, Ephrin type-A receptor 1 (Homo sapiens) (UniProt P21709); details: at 1 µM
T3 sequence (whole entry): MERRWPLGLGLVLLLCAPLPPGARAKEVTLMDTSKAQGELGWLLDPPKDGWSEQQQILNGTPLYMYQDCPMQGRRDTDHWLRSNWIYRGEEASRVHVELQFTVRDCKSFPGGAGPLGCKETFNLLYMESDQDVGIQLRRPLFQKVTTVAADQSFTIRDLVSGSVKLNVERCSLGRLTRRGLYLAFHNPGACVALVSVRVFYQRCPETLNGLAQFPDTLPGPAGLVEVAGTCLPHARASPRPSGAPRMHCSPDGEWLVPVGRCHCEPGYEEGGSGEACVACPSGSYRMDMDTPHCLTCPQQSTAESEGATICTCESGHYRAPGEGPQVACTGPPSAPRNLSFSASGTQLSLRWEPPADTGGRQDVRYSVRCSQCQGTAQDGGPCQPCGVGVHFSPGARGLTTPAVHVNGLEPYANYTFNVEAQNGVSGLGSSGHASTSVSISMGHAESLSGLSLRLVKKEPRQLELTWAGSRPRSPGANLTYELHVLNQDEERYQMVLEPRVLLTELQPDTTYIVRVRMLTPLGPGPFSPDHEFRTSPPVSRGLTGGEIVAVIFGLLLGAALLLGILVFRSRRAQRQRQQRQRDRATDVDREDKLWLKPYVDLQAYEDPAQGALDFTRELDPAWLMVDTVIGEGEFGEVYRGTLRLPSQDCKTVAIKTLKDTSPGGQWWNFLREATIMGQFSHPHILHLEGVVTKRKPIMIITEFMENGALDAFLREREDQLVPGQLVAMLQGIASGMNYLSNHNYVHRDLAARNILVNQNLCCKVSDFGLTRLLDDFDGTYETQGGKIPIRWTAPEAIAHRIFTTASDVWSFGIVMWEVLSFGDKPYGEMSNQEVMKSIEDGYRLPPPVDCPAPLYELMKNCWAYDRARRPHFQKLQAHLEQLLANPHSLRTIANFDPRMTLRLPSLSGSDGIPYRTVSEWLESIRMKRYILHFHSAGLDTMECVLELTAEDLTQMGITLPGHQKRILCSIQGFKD

[5] = target: T3, Ephrin type-A receptor 1 (Homo sapiens); details: at 10 µM
[6] = target: Ephrin type-A receptor 2 (Homo sapiens) (UniProt P29317); details: at 1 µM
[7] = target: Ephrin type-A receptor 2 (Homo sapiens) (UniProt P29317); details: at 10 µM
[8] = target: T4, Ephrin type-A receptor 3 (Homo sapiens) (UniProt P29320); details: at 1 µM
T4 sequence (whole entry): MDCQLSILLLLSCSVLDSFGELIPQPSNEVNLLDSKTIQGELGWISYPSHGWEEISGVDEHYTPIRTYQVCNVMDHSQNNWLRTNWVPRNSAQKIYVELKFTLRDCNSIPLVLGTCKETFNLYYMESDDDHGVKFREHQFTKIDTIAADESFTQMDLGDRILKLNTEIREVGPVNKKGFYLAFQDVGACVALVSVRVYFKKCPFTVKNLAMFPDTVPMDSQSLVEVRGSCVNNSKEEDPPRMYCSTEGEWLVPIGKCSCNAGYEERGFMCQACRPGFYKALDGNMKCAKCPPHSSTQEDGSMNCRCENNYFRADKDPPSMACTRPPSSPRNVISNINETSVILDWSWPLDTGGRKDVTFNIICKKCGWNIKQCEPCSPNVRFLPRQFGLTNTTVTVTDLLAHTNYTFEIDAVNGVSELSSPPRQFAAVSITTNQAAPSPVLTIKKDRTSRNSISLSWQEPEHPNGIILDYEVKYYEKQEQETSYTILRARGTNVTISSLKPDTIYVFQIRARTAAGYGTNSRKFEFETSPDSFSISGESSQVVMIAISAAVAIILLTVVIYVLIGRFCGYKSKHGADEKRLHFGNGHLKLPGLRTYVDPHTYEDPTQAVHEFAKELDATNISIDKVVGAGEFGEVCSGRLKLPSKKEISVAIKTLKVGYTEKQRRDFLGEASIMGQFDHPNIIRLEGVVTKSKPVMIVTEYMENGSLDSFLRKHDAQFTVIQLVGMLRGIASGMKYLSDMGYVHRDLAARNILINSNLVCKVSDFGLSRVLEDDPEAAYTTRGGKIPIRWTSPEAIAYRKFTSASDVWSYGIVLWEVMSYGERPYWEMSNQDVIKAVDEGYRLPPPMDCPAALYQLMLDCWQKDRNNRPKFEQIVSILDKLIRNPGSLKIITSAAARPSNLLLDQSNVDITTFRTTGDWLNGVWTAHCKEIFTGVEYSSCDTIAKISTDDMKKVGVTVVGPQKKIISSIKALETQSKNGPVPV

[9] = target: T4, Ephrin type-A receptor 3 (Homo sapiens); details: at 10 µM
[10] = target: Ephrin type-A receptor 4 (Homo sapiens) (UniProt P54764); details: at 1 µM
[11] = target: Ephrin type-A receptor 4 (Homo sapiens) (UniProt P54764); details: at 10 µM
[12] = target: Ephrin type-A receptor 5 (Homo sapiens) (UniProt P54756); details: at 1 µM
[13] = target: Ephrin type-A receptor 5 (Homo sapiens) (UniProt P54756); details: at 10 µM
[14] = target: Ephrin type-A receptor 7 (Homo sapiens) (UniProt Q15375); details: at 1 µM
[15] = target: Ephrin type-A receptor 7 (Homo sapiens) (UniProt Q15375); details: at 10 µM
[16] = target: T5, Ephrin type-A receptor 8 (Homo sapiens) (UniProt P29322); details: at 1 µM
T5 sequence (whole entry): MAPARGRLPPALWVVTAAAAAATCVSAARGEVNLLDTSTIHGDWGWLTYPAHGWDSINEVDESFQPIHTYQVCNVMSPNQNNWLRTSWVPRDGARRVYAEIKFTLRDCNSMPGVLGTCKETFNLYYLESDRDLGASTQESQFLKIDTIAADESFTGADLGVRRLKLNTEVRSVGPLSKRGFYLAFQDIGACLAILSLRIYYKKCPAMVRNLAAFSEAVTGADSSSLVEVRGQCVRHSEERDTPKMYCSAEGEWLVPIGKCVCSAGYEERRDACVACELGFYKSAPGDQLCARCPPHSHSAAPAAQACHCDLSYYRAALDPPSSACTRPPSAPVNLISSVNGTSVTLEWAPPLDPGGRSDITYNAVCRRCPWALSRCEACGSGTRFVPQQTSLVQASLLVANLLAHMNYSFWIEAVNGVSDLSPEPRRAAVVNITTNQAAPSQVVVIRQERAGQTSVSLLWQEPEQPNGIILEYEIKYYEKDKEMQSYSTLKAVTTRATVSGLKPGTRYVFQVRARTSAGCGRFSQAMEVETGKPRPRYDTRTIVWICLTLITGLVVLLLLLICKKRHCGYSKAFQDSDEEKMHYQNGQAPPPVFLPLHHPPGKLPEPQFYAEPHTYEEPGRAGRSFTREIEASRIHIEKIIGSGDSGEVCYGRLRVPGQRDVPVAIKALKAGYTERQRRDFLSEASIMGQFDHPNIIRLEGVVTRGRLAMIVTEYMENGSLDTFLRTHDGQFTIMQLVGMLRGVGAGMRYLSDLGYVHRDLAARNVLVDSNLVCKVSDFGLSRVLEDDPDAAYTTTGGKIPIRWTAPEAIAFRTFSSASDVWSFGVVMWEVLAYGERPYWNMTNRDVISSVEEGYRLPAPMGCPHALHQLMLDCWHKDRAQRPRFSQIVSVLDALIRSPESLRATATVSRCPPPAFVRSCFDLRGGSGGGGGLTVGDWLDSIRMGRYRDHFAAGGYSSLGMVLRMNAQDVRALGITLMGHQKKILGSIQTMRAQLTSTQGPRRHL

[17] = target: T5, Ephrin type-A receptor 8 (Homo sapiens); details: at 10 µM
[18] = target: T6, Ephrin type-B receptor 1 (Homo sapiens) (UniProt P54762); details: at 1 µM
T6 sequence (whole entry): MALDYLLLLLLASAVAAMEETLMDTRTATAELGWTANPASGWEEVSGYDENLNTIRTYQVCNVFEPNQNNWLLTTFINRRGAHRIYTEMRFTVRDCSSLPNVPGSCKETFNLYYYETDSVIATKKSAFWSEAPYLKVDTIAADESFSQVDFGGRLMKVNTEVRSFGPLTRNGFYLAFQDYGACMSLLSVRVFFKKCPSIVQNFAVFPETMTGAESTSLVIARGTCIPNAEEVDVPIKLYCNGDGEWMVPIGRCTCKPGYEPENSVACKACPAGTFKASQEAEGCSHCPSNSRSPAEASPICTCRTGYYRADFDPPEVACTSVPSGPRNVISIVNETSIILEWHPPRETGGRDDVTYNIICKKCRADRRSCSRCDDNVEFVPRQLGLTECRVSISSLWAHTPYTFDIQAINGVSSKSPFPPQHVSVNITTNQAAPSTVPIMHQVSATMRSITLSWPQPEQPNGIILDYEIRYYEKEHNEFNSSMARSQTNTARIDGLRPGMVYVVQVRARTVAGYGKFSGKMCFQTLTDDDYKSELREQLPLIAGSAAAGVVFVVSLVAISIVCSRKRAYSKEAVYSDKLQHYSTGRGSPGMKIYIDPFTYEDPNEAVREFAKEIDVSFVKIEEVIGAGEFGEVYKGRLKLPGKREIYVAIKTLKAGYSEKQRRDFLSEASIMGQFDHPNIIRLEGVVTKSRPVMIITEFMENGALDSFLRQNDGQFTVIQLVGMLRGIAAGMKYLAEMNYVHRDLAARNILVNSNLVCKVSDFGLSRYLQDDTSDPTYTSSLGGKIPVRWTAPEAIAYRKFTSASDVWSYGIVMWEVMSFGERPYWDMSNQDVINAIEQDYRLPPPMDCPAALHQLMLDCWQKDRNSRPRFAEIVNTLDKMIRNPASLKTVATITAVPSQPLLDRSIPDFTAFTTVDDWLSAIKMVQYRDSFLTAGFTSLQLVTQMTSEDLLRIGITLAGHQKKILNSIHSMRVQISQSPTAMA

Sequence of Ephrin type-A receptor 2 (Homo sapiens) (P29317 whole entry): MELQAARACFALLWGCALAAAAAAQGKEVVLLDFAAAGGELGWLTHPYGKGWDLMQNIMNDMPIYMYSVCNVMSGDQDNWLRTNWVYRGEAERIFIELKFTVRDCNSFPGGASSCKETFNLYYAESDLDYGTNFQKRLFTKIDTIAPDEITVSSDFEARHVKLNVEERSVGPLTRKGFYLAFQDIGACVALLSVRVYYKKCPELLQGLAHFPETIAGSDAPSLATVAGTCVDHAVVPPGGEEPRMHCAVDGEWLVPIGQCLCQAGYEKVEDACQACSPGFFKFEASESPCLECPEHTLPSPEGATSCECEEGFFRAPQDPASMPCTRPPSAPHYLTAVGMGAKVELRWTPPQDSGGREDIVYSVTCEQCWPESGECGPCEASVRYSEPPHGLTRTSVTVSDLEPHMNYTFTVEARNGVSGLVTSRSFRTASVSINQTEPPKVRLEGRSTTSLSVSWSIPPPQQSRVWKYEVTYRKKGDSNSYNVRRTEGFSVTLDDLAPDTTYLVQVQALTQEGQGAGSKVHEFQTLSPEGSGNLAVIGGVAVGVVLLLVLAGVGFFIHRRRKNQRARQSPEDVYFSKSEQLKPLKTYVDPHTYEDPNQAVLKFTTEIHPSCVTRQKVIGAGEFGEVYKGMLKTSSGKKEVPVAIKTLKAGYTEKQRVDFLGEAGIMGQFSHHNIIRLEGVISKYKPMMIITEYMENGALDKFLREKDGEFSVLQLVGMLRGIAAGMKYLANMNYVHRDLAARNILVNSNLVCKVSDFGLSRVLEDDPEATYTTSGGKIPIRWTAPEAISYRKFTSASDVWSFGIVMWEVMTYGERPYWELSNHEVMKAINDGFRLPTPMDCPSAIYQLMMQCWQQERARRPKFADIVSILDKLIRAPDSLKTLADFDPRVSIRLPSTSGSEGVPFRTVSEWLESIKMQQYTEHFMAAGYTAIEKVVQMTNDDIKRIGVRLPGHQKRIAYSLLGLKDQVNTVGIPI
Sequence of Ephrin type-A receptor 4 (Homo sapiens) (P54764 whole entry): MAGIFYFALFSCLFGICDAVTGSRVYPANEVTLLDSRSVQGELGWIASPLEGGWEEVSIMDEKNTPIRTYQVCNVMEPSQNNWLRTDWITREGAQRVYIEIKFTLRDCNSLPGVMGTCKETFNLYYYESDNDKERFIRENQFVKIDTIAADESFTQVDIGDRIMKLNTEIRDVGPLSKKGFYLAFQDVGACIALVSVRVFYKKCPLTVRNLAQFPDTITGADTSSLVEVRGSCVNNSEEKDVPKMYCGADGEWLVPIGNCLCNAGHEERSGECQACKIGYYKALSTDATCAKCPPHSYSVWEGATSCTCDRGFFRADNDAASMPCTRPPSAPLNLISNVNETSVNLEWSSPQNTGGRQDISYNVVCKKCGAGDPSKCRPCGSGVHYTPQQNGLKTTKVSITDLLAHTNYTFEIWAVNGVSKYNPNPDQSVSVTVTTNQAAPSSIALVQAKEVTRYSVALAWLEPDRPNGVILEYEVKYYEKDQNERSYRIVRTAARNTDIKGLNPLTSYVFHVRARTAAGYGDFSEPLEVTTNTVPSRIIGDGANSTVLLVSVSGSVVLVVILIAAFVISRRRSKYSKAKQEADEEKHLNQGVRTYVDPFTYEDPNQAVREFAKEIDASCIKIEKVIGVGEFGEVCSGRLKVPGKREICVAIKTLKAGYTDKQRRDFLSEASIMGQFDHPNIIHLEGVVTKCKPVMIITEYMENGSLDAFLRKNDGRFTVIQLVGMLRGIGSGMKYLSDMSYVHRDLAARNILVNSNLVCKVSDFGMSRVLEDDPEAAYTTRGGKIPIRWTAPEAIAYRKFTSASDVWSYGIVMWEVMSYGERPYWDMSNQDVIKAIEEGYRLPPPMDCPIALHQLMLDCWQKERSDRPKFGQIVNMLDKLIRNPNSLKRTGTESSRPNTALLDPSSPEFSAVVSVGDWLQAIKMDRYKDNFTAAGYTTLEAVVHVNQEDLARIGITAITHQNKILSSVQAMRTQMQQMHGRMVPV
Sequence of Ephrin type-A receptor 5 (Homo sapiens) (P54756 whole entry): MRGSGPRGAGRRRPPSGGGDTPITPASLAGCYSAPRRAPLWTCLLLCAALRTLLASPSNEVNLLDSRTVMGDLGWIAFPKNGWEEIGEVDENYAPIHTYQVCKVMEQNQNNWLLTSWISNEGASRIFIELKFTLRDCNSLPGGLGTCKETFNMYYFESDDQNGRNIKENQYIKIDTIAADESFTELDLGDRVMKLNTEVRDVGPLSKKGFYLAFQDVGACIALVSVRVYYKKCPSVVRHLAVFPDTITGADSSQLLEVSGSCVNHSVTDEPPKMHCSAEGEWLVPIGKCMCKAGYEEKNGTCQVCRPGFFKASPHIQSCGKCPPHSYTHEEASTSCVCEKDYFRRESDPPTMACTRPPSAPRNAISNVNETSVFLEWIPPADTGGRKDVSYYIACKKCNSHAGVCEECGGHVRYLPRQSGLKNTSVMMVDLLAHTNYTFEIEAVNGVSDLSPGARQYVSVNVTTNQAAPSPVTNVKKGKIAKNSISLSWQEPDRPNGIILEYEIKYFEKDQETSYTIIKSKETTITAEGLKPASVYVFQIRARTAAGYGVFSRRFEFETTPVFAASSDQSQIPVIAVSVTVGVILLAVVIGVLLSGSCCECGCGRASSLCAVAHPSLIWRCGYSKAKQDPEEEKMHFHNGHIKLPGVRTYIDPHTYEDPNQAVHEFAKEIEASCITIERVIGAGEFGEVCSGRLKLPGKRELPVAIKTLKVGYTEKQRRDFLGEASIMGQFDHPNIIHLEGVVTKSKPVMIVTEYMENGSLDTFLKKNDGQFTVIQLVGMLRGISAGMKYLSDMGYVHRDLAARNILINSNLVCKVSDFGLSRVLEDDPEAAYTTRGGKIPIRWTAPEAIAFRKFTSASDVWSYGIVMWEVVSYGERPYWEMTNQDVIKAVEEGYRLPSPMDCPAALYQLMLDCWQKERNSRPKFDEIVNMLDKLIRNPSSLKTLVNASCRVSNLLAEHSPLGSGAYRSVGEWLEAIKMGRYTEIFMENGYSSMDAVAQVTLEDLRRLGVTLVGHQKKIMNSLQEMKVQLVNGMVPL
Sequence of Ephrin type-A receptor 7 (Homo sapiens) (Q15375 28-998 limits assumed): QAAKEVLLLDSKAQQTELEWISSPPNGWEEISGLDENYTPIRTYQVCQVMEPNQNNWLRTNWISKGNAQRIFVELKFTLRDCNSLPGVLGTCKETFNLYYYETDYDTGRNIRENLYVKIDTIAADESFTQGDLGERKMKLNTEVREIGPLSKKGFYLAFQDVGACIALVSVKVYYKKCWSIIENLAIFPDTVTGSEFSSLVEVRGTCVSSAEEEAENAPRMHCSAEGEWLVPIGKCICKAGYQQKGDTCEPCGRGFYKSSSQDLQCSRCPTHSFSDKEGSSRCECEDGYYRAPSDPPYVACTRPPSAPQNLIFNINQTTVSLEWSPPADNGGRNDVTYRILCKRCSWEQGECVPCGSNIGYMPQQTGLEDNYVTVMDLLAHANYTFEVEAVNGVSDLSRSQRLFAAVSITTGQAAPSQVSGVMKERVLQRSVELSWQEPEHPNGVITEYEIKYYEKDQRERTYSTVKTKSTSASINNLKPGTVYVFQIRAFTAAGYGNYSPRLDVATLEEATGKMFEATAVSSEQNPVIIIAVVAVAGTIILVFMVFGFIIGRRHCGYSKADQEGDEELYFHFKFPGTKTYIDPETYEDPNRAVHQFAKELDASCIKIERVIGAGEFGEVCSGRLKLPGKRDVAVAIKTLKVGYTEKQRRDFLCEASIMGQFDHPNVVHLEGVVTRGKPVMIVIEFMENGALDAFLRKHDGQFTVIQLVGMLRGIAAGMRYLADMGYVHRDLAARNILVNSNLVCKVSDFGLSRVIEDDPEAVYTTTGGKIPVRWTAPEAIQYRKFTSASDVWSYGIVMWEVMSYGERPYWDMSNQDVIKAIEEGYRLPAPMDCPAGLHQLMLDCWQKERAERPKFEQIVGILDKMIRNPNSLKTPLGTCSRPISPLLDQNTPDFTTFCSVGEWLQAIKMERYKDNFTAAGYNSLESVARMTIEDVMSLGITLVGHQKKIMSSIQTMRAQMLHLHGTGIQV

Row | SMILES | residual activity [1] | residual activity [2] | residual activity [3] | residual activity [4] | residual activity [5] | residual activity [6] | residual activity [7] | residual activity [8] | residual activity [9] | residual activity [10] | residual activity [11] | residual activity [12] | residual activity [13] | residual activity [14] | residual activity [15] | residual activity [16] | residual activity [17] | residual activity [18]
1 | Oc1c2ccccc2c2c3c(cccc13)N=N2 | 2% | 4% | -5% | 67% | 42% | 88% | 60% | 75% | 48% | 105% | 106% | 115% | 63% | 80% | 41% | 92% | 76% | 91%
2 | COc1cc2ncnc(Nc3ccc(O)c(Br)c3)c2cc1OC | 18% | 48% | 10% | 35% | 8% | 90% | 30% | 79% | 20% | 89% | 41% | 74% | 21% | 34% | 7% | 70% | 28% | 62%

Reference: ChEMBL document CHEMBL2218924, “A broad activity screen in support of a chemogenomic map for kinase signalling research and drug discovery” (Biochem J, 2013)
